Results published in ChEMBL document CHEMBL4513216, “Probing the Open Global Health Chemical Diversity Library for Multistage-Active Starting Points for Next-Generation Antimalarials” (ACS Infect Dis, 2020).
Among all 69,000 compounds or so, about 8,600 (12%) showed an effect of 50% or more. The full list was thinned out, with strong results kept by preference.

System: Plasmodium berghei
Assay: Screen against P. berghei liver stage (PbLuc), transformed with Luciferase, at 10uM
Format: functional, HepG2
Conditions: tested at 10 uM

Compound	INHIBITION [%]
CN(C)C(=O)C1OC2(CCN(C(=O)N(C)C)CC2)c2ccccc21 (configuration not stated)	14.1
COc1ncc(NC(=O)Nc2cc(C)ccc2OC)cn1	42.6
O=C(Cc1ccccn1)N1CCC2(CC1)[C@H](O)C[C@@H]2O	39
CCN(CC1CCOC1)C(=O)Cn1nnn(-c2cccs2)c1=O (configuration not stated)	12.8
CCCN1CCc2nc(SCc3ccc(F)cc3)[nH]c(=O)c2C1	20
COCc1cc(NCC(F)(F)F)n2nccc2n1	7.24
CNC(=O)C1=NOC2(CCN(Cc3nccs3)C2)C1 (configuration not stated)	54.4
Cc1nn(C)c(C)c1C1CCCN1CC(=O)Nc1cc(C(C)C)no1 (configuration not stated)	-1.14
O=S(=O)(NCc1ccccc1)N1CCCN(c2ccncc2)CC1	71.3
COCC(C)NC(=O)c1cc(C)n(-c2cccc(OC)c2)c1C (configuration not stated)	35.9
CC(=O)c1cccc(NC(=O)Cn2cc(-c3ccccc3)ncc2=O)c1	17
CC(C)N1CCC(CC(=O)NC(C(=O)O)c2cccc(F)c2)CC1 (configuration not stated)	36.7
CCC(=O)N1CCC2(CC1)C(c1cccnc1)CC(=O)N2CCOC (configuration not stated)	59.3
O=C(c1ccc[nH]1)N1CCOCC12CCCC2	40.9
Cc1cccc(-c2noc(CN3CCCC3Cn3cncn3)n2)c1 (configuration not stated)	19.4
CC/N=c1\nc(NCC)nc2n1C(O)(Nc1cc(C)ccc1C)CS2 (configuration not stated)	-21.3
O=C(Cc1cccc(F)c1)N1CCc2ncnc(NC3CCC3)c2CC1	53
c1ccc(CN2CCNCC(Cc3cnccn3)C2)cc1 (configuration not stated)	-11.4
CCOC(=O)c1cnn(-c2cc(Oc3cccc(C)c3)ncn2)c1N	51.6
COCCn1c(=O)n(Cc2ccc(Cl)s2)c2cc(C(=O)O)ccc21	32.3
OC1CCN(C2CCN(c3ccc(Cn4ccnc4)cn3)CC2)CC1	24.4
Cc1cc(C)n(C2CN(CCc3ccccn3)C2)n1	28.2

Compound	INHIBITION [%]
c1ccc(Cn2cncn2)c(CNCC2CNc3ccnn3C2)c1 (configuration not stated)	36.4
Cc1nc(NCCSc2cnn[nH]2)c2c(C)noc2n1	1.56
COCCCN(Cc1cnc(-c2cccs2)nc1)C1CCN(C)CC1	13
Cc1cnn(-c2ccc(C(=O)N3CCN(C)CC3C)cc2)c1 (configuration not stated)	-15.3
COC(=O)c1cc2c(OC)c(OC)c(OC)cc2[nH]1	32.2
CC(C)Oc1ccccc1CNC(=O)N1CCC(n2cncn2)CC1	51.3
N#Cc1cccc(NC(=O)CCn2nc(-c3cccs3)oc2=O)c1	38.8
CC(=O)N1CCC(C(=O)N2CCOC(CC3CCCCC3)C2)CC1 (configuration not stated)	54.8
CCNc1c(NC(=O)C2CC2)c(=O)oc2ccccc12	-21.9
N#CCC1CC(c2ccc(F)cc2)=NO1 (configuration not stated)	12.6
CNC(=O)CN1CC[C@H]2CN(C(=O)c3cccc(C)c3)C[C@H]2C1	8.52
c1cncc(OC2CCN(CCn3cc4ccccc4n3)CC2)c1	50.8
Cc1ccccc1OC1CN(Cc2c(C)nc3ccccn23)C1	91.8
Cc1ccccc1CNC(=O)CNc1ccc(OC2CCOC2)cc1 (configuration not stated)	-6.97
Cc1cnc(N2CC[C@@H]3CN(Cc4ccncc4)CCO[C@@H]3C2)nc1	-15.3
COc1ccccc1C(C)N(C)Cc1nc2c(cnn2C)c(=O)[nH]1 (configuration not stated)	-75.245
CC(C)CN1CCC(NC(=O)c2ccc(Cl)cc2Cl)CC1	90.2
NC(=O)COc1ccc(CNCc2ccc(F)c(F)c2)cc1	-33.2
CCOCCCC(=O)NS(=O)(=O)c1ccc(C)s1	11.3
CC(C)c1noc(CN(Cc2ccc(F)cc2)C2CC2)n1	82.4
COc1nccnc1N1CCCC2(C1)C(=O)N(C)c1ccccc12 (configuration not stated)	-60.7
CC(C)(C(N)=O)N1CCN(C(=O)c2ccn(-c3cccc(Cl)c3)n2)CC1	-14.6

Compound	INHIBITION [%]
Cc1nccn1-c1cncc(C2CCCN2Cc2ccccc2)n1 (configuration not stated)	36.7
Cc1cccnc1[C@]1(O)CC[C@H]2CN(Cc3cccc(Cl)c3Cl)C[C@H]21	15.9
CN1CCC2(COCc3cnc(N4CCOCC4)nc32)C1 (configuration not stated)	51.3
O=c1cc2c(nn1CN1CCN(c3ccccc3)CC1)CCCC2	38.9
O=C(c1ccc2c(c1)[nH]c(=O)n2C1CCCC1)N1CC(O)C1	44.3
O=C(c1ccccn1)N1CCn2cnc(COCC3CC3)c2C1	19.7
O=C(CCS(=O)(=O)c1ccccc1)NC1CCOC2(CCOCC2)C1 (configuration not stated)	12.1
CCNC(=O)N1CCC(OC)c2ccccc2N(CC(=O)NC)C(=O)C1 (configuration not stated)	35.1
CN(C)C(=O)COCC1CN(CC2CCOCC2)Cc2ncn(C)c21 (configuration not stated)	4.57
O=C(O)c1c[nH]c2cc(NS(=O)(=O)c3cc(F)ccc3Cl)ccc12	-31.8
O=C(c1ccco1)N1C[C@H]2CCCN(CC3CC3)[C@H]2C1	25.5
CCSc1cncc(N2CCC(C(=O)NC(C)C(C)C)CC2)n1 (configuration not stated)	-26.2
CC(c1ccco1)N(C(=O)Cn1nc2n(c1=O)CCCCC2)C1CC1 (configuration not stated)	5.94
CC(C)N1[C@H](CN2CCCC2)C[C@@H]2CN(Cc3ccoc3)CC[C@@H]21	-75.9
Cc1noc(C)c1CN1CC[C@H]2OCC[C@@]2(C(=O)N2CCOCC2)C1	47.4
Cc1ccc(Br)cc1C(=O)Nc1cc(C(N)=O)n(C)c1	-20.2
O=C(CCCN1CCOC1=O)Nc1cnn(-c2ccccc2Cl)c1	33.8
CCC(CC)N1CCC(c2[nH]ncc2S(C)(=O)=O)C1 (configuration not stated)	-3.94
CC(=O)N1CCN(C(=O)Cc2cnc(-c3c(Cl)cccc3Cl)s2)CC1	13.8
c1ccc(COCCN2CCc3[nH]cnc3C2c2ccoc2)cc1 (configuration not stated)	9.63
COc1ccc2c(c1)OCC(CNC(=O)CCc1c(C)n[nH]c1C)C2 (configuration not stated)	35
OCCn1nccc1C1CCN(CCOc2cccc(F)c2)CC1	31.9

Compound	INHIBITION [%]
CCC1=N[C@@]2(CC[C@@H]3CN(C(=O)NCc4ccccc4)C[C@@H]32)C(=O)N1C	25
CN1CCCC1CCn1ccnc1-c1nc(-c2ccccc2)no1 (configuration not stated)	51.8
CC(=O)N1CCCN(c2cc(C3CN(C)CCO3)nc(C)n2)CC1 (configuration not stated)	36.4
CC(=O)N[C@@H]1CN(Cc2ccccc2C#N)C[C@H]1c1ccc(C)cc1	41.3
CN(Cc1csc(-c2ccccc2)n1)C(=O)CCn1ccccc1=O	66.9
COc1cccc(-n2nnc(C(=O)N3CCCC(C)C3)c2C)c1 (configuration not stated)	-60.35
COc1ccc(NC(=O)Cn2ccc3c(=O)n(C)ccc32)cc1OC	-14.2
CC(=O)c1ccc(-n2c(C)cn(CCC(=O)NC(N)=O)c2=O)cc1	12.7
Cc1ccc2nc(CNCCCN3CCCC3=O)cc(O)c2c1	31.7
CCOc1ccc(N2CCCN=C2NC(=O)c2cccc(Cl)c2)cc1	23.5
CNc1cc(N2CCCC2CNCc2cnc(C)cn2)ncn1 (configuration not stated)	7.7
COCCN(CCC#N)Cn1cc(Cl)cn1	5.29
CS(=O)(=O)N1CCC(NCC2(N3CCOCC3)CCCCC2)CC1	49
O=C(NCC1CCCO1)c1cc(COc2ccccc2F)[nH]n1 (configuration not stated)	16.8
CC(=O)N1CCCC2(CN(Cc3ccc(C)s3)CCO2)C1 (configuration not stated)	-46.8
COc1ccccc1-n1nc(-c2ccco2)n(CC(=O)NC(C)C)c1=O	45.6
CC(=O)N1CCC(c2cncc(Oc3ccccc3)n2)CC1	41.5
Cc1cccc(-c2nc(N)nc3c2CN(C(=O)c2cc(C)n[nH]2)C3C)c1 (configuration not stated)	58.9
O=C1[C@@H]2CCN(Cc3ccoc3)C[C@@H]2OCCN1Cc1cccc(F)c1	70.7
CCC(C)(C)NC(=O)Cn1nnc(CN(C)C(=O)c2ccccc2)n1	29.6
COc1ccccc1CCNC(=O)CC1(Cn2cnnn2)CCCCC1	48.2
CCN(CC)c1ccc2ccc(C(=O)N(C)C)cn12	57.1

Compound	INHIBITION [%]
CCCOC1CCCN(c2nc(CC)nc3c2cnn3C)C1 (configuration not stated)	7.77
CN1C(=O)[C@@H]2CC[C@H]1CN(C(=O)c1sccc1S(N)(=O)=O)C2	25.9
N#CCSCC(=O)NCC1CCCCC1	18.6
Cn1nc(C2CCCN(Cc3ccc(F)cc3)C2)c2nccnc21 (configuration not stated)	43.6
CCn1cncc1CN(Cc1ccc(OC)cc1OC)CC1CCCO1 (configuration not stated)	41.2
CCOc1nnc(CN(CC)CC(=O)NC(C)(C)C)s1	24.7
O=c1oc(-c2cccs2)nn1CC(O)c1ccccc1F (configuration not stated)	35.4
c1cnn(CC2CN(Cc3nc(C4CC4)no3)CCO2)c1 (configuration not stated)	-12.2
c1cnc(Nc2cc(CCC3CCCNC3)ccn2)cn1 (configuration not stated)	-26.2
CN(C)CC1CN(Cc2coc(-c3ccc(Cl)cc3)n2)CCO1 (configuration not stated)	72.9
CN1CCN(c2cc(CNC(=O)Cn3cccn3)ccn2)CC1	37.8
Cn1nc(C(=O)N2CCCC2)c2c1CN(CC1CCOCC1)C2	21.6
Cc1nc(NC2CCCC2)cc(C2CCN2c2ncccn2)n1 (configuration not stated)	26.7
O=C(COC1CCCC1)NCCc1nc(-c2ccccn2)cs1	30.8
Cc1nc(N2CCOCC2)ncc1-c1cc(O)nc(N2CCCC2)n1	-27.1
Cc1cc(-c2cccc(C(=O)O)c2)nc(C2CCN(C(C)C)CC2)n1	56
CC(=O)c1ccc(C(=O)NCc2cccnc2N2CCCC(O)C2)s1 (configuration not stated)	69.7
CCOc1ccc(C(=O)N(C)C)cc1NC(=O)c1ccsc1	-20.7
N#Cc1cccc(CN2CCn3cc(Cn4cccn4)nc3C2)c1	58.8
